# Test results from PubChem BioAssay AID1159580 (chemical genetic matrix, 2015).
# The campaign covered roughly 5,500 compounds. About 2,000 (36%) were called active. Another 18% or so got no clear call; they are omitted. The list shows a part of the results. A number with no mark means an inactive call. No stated cut-off is given here; in the data, active means normalized growth mostly below about 0.91 (no sharp cut-off); inconclusive means no clear call, values can overlap the other calls; inactive means mostly above about 0.92.
# Experiment: chemical genetic growth profiling, strain panel (AID 1159580);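 further: tested at 20 µM; growth read once vehicle control cultures reached saturation at 30 °C; 1 = growth at the plate median or of vehicle wells; lower values mean less growth of the strain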
# Conditions: S. cerevisiae deletion strains, growth OD
# [1] = locus YAR019C, strain CDC15, hits give low values
# [2] = locus YBL105C, strain PKC1, hits give low values
# [3] = locus YBR135W, strain CKS1, hits give low values
# [4] = locus YBR136W, strain MEC1, hits give low values
# [5] = locus YBR160W, strain CDC28, hits give low values
# [6] = locus YDL017W, strain CDC7, hits give low values
# [7] = locus YDL028C, strain MPS1, hits give low values
# [8] = locus YDL101C, strain DUN1, hits give low values
# [9] = locus YDL108W, strain KIN28, hits give low values
# [10] = locus YDL132W, strain cdc53, hits give low values
# [11] = locus YDL214C, strain PRR2, hits give low values
# [12] = locus YDR052C, strain DBF4, hits give low values
# [13] = locus YDR054C, strain cdc34, hits give low values
# [14] = locus YDR226W, strain ADK1, hits give low values
# [15] = locus YDR477W, strain SNF1, hits give low values
# [16] = locus YER123W, strain YCK3, hits give low values
# [17] = locus YER133W, strain GLC7, hits give low values
# [18] = locus YFL009W, strain cdc4, hits give low values
# [19] = locus YFL029C, strain CAK1, hits give low values
# [20] = locus YFR003C, strain YPI1, hits give low values
# [21] = locus YFR019W, strain FAB1, hits give low values
# [22] = locus YFR028C, strain CDC14, hits give low values
# [23] = locus YGR040W, strain KSS1, hits give low values
# [24] = locus YGR052W, strain FMP48, hits give low values
# [25] = locus YGR092W, strain DBF2, hits give low values
# [26] = locus YHR030C, strain SLT2, hits give low values
# [27] = locus YHR079C, strain IRE1, hits give low values
# [28] = locus YHR082C, strain KSP1, hits give low values
# [29] = locus YHR205W, strain SCH9, hits give low values
# [30] = locus YIL147C, strain SLN1, hits give low values
# [31] = locus YJL095W, strain BCK1, hits give low values
# [32] = locus YJL128C, strain PBS2, hits give low values
# [33] = locus YJL157C, strain FAR1, hits give low values
# [34] = locus YJR016C, strain ILV3, hits give low values
# [35] = locus YJR066W, strain TOR1 (second series), hits give low values
# [36] = locus YJR066W, strain TOR1, hits give low values
# [37] = locus YKL048C, strain ELM1, hits give low values
# [38] = locus YKL067W, strain YNK1, hits give low values
# [39] = locus YKL101W, strain HSL1, hits give low values
# [40] = locus YKL193C, strain SDS22, hits give low values
# [41] = locus YKL203C, strain TOR2, hits give low values
# [42] = locus YLR113W, strain HOG1, hits give low values
# [43] = locus YLR133W, strain CKI1, hits give low values
# [44] = locus YLR403W, strain SFP1, hits give low values
# [45] = locus YML070W, strain DAK1, hits give low values
# [46] = locus YMR001C, strain CDC5, hits give low values
# [47] = locus YMR205C, strain PFK2 (second series), hits give low values
# [48] = locus YMR277W, strain FCP1, hits give low values
# [49] = locus YNL006W, strain LST8, hits give low values
# [50] = locus YNL020C, strain ARK1, hits give low values
# [51] = locus YNL161W, strain CBK1, hits give low values
# [52] = locus YNL183C, strain NPR1, hits give low values
# [53] = locus YNL207W, strain RIO2, hits give low values
# [54] = locus YNL222W, strain SSU72, hits give low values
# [55] = locus YNL307C, strain MCK1 (second series), hits give low values
# [56] = locus YOL078W, strain AVO1, hits give low values
# [57] = locus YOL136C, strain PFK27, hits give low values
# [58] = locus YOR061W, strain CKA2, hits give low values
# [59] = locus YOR119C, strain RIO1, hits give low values
# [60] = locus YOR231W, strain MKK1, hits give low values
# [61] = locus YOR329C, strain SCD5, hits give low values
# [62] = locus YPL031C, strain PHO85, hits give low values
# [63] = locus YPL153C, strain RAD53, hits give low values
# [64] = locus YPL204W, strain HRR25, hits give low values
# [65] = locus YPL209C, strain IPL1, hits give low values
# [66] = locus YPL256C, strain CLN2, hits give low values
# [67] = locus YPR025C, strain CCL1, hits give low values
# [68] = locus YPR106W, strain ISR1, hits give low values
# [69] = locus YPR111W, strain DBF20, hits give low values
# [70] = strain NNK1, hits give low values
# [71] = strain TSCII, hits give low values
smiles,measurement,setting,value
Cc1nc(-c2ccccn2)nc(N(C)Cc2ccccc2)c1Cl,normalized growth,[1],0.951
same,normalized growth,[2],0.961
same,normalized growth,[3],0.967
same,normalized growth,[4],0.955
same,normalized growth,[5],0.968
same,normalized growth,[6],0.962
same,normalized growth,[7],0.956
same,normalized growth,[8],0.962
same,normalized growth,[9],0.951
same,normalized growth,[10],0.961
same,normalized growth,[11],0.997
same,normalized growth,[12],0.965
same,normalized growth,[13],0.948
same,normalized growth,[14],0.956
same,normalized growth,[15],0.971
same,normalized growth,[16],0.93
same,normalized growth,[17],0.975
same,normalized growth,[18],0.953
same,normalized growth,[19],0.94
same,normalized growth,[20],0.963
same,normalized growth,[21],1
same,normalized growth,[22],0.976
same,normalized growth,[23],0.964
same,normalized growth,[24],1.04
same,normalized growth,[25],0.863
same,normalized growth,[26],0.932
same,normalized growth,[27],0.95
same,normalized growth,[28],0.998
same,normalized growth,[29],0.954
same,normalized growth,[30],0.952
same,normalized growth,[31],0.966
same,normalized growth,[32],0.973
same,normalized growth,[33],0.972
same,normalized growth,[34],0.969
same,normalized growth,[35],0.958
same,normalized growth,[36],0.952
same,normalized growth,[37],0.982
same,normalized growth,[38],0.97
same,normalized growth,[39],0.945
same,normalized growth,[40],0.96
same,normalized growth,[41],1.01
same,normalized growth,[42],1
same,normalized growth,[43],0.968
same,normalized growth,[44],0.959
same,normalized growth,[45],0.966
same,normalized growth,[46],0.956
same,normalized growth,[47],0.981
same,normalized growth,[48],0.964
same,normalized growth,[49],0.975
same,normalized growth,[50],0.973
same,normalized growth,[51],0.964
same,normalized growth,[52],1
same,normalized growth,[53],0.959
same,normalized growth,[54],0.96
same,normalized growth,[55],0.922
same,normalized growth,[56],0.96
same,normalized growth,[57],0.963
same,normalized growth,[58],0.941
same,normalized growth,[59],0.991
same,normalized growth,[60],0.994
same,normalized growth,[61],0.955
same,normalized growth,[62],0.952
same,normalized growth,[63],0.943
same,normalized growth,[64],0.938
same,normalized growth,[65],0.958
same,normalized growth,[66],0.985
same,normalized growth,[67],0.963
same,normalized growth,[68],0.974
same,normalized growth,[69],0.976
same,normalized growth,[70],0.979
same,normalized growth,[71],0.953
Cc1nc(-c2ccccn2)nc(SCc2ccccc2)c1Cl,normalized growth,[1],0.946
same,normalized growth,[2],0.945
same,normalized growth,[3],0.941
same,normalized growth,[4],0.94
same,normalized growth,[5],0.954
same,normalized growth,[6],0.949
same,normalized growth,[7],0.939
same,normalized growth,[8],0.942
same,normalized growth,[9],0.94
same,normalized growth,[10],0.93
same,normalized growth,[11],0.844
same,normalized growth,[12],0.94
same,normalized growth,[13],0.922
same,normalized growth,[14],0.942
same,normalized growth,[15],0.849
same,normalized growth,[16],0.747
same,normalized growth,[17],0.826
same,normalized growth,[18],0.935
same,normalized growth,[19],0.935
same,normalized growth,[20],0.943
same,normalized growth,[21],0.887
same,normalized growth,[22],0.94
same,normalized growth,[23],0.829
same,normalized growth,[24],0.853
same,normalized growth,[25],0.705
same,normalized growth,[26],0.843 (active)
same,normalized growth,[27],0.766
same,normalized growth,[28],0.849
same,normalized growth,[29],0.86
same,normalized growth,[30],0.935
same,normalized growth,[31],0.862
same,normalized growth,[32],0.927
same,normalized growth,[33],0.798
same,normalized growth,[34],0.936
same,normalized growth,[35],0.786
same,normalized growth,[36],0.792
same,normalized growth,[37],0.96
same,normalized growth,[38],0.849
same,normalized growth,[39],0.875
same,normalized growth,[40],0.937
same,normalized growth,[41],0.869
same,normalized growth,[42],0.802 (active)
same,normalized growth,[43],0.876
same,normalized growth,[44],0.772
same,normalized growth,[45],0.816
same,normalized growth,[46],0.942
same,normalized growth,[47],0.864
same,normalized growth,[48],0.941
same,normalized growth,[49],0.94
same,normalized growth,[50],0.827
same,normalized growth,[51],0.942
same,normalized growth,[52],0.826
same,normalized growth,[53],0.921
same,normalized growth,[54],0.943
same,normalized growth,[55],0.807
same,normalized growth,[56],0.938
same,normalized growth,[57],0.834
same,normalized growth,[58],0.815
same,normalized growth,[59],0.843
same,normalized growth,[60],0.819
same,normalized growth,[61],0.946
same,normalized growth,[62],0.791
same,normalized growth,[63],0.793
same,normalized growth,[64],0.834
same,normalized growth,[65],0.952
same,normalized growth,[66],0.934
same,normalized growth,[67],0.942
same,normalized growth,[68],0.95
same,normalized growth,[69],0.955
same,normalized growth,[70],0.945
same,normalized growth,[71],0.933
